# Results as given in PubChem BioAssay (NCATS).
# Inconclusive results are not listed. Entries that show only a call come without a potency. Calls of active or inactive are those of the source. Calls come from the whole dose curve; as a rule, active = well fitted curve in the direction sought with a large enough effect; inconclusive = small, poorly fitted or top-dose-only effect, or another doubt; inactive = no such curve, though single readings can be large; an effect the other way counts as inactive or inconclusive.
# Target: Thyrotropin receptor (Homo sapiens) (UniProt P16473)
# Assay: qHTS Assay for Antagonists of the Thyroid Stimulating Hormone Receptor (AID 488980)
# Conditions: TSHR-expressing cells, cAMP antagonist read-out; series mostly up to 57.5 µM
# How it was run: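 Inhibition of TSH-stimulated cAMP accumulation was quantified by homogeneous time-resolved FRET in TSHR-transfected HEK293 cells. Agonist: TSH, 4 nM final (EC80).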
# Sequence of Thyrotropin receptor (Homo sapiens) (P16473 whole entry, looked up): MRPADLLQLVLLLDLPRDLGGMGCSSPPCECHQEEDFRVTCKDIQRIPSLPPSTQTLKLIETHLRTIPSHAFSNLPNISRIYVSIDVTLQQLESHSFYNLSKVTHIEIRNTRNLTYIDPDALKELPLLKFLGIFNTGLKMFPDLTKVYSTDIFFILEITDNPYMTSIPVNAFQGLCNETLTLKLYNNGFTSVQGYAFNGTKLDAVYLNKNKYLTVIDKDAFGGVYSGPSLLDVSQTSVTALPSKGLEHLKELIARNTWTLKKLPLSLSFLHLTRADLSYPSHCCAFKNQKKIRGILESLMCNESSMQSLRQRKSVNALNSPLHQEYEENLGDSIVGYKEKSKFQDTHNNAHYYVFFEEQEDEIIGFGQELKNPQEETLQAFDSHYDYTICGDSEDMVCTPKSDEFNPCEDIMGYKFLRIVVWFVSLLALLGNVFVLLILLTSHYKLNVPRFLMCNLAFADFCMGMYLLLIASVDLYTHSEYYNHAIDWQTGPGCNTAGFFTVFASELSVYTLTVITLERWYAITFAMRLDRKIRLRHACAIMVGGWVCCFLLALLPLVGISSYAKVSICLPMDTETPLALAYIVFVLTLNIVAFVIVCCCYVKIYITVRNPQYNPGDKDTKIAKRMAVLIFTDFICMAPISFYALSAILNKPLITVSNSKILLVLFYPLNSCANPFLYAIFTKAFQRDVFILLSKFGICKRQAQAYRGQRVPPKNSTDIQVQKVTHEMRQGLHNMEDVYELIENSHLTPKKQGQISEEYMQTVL
row,Structure (SMILES),outcome
1,CC(N)Cc1c[nH]c2ccc(O)cc12 (stereo not given),inactive
2,COc1ccc2c(c1)[C@@]13CCCC[C@H]1[C@@H](C2)NCC3,inactive
3,O=c1c2ccccc2[se]n1-c1ccccc1,inactive
4,Ic1ccccc1CNC1C2CCN(CC2)C1C(c1ccccc1)c1ccccc1 (stereo not given),inactive
5,OCc1cnc[nH]1,inactive
6,CC(C)NP(=O)(NC(C)C)OP(=O)(NC(C)C)NC(C)C,inactive
7,N#CC(C#N)=Cc1cc(O)c(O)c(O)c1,inactive
8,COc1ccc2c(c1)/C(=C/c1cnc[nH]1)C(=O)N2,inactive
9,CN1C2CCC1CC(OC(c1ccccc1)c1ccc(Cl)cc1)C2 (stereo not given),inactive
10,COc1ccc(CNC(=O)/C=C/c2ccc3[nH]cc(CCN(C)C)c3c2)cc1,inactive
11,CCCCCCCCCCCCCC(=O)O[C@@H]1[C@@H](C)[C@@]2(O)[C@@H](C=C(CO)C[C@@]3(O)C(=O)C(C)=C[C@@H]23)C2C(C)(C)[C@@]21OC(C)=O (stereo not given in full),inactive
12,Oc1ccc2c3c1O[C@H]1c4[nH]c5ccccc5c4C[C@@]4(O)C(C2)N(CC2CC2)CCC314 (stereo not given in full),inactive
13,CN1CC[C@@]2(C)c3cc(O)ccc3N(C)C12 (stereo not given in full),inactive
14,C[N+](C)(C)CC#CCOC(=O)Nc1cccc(Cl)c1,inactive
15,Oc1ccc2c3c1O[C@H]1c4oc5ccccc5c4C[C@@]4(O)C(C2)N(CC2CC2)CCC314 (stereo not given in full),inactive
16,CN1CCC(c2c[nH]c3ccc(O)cc23)CC1,inactive

row,Structure (SMILES),outcome
1,COC(=O)N1CCN(C(=O)Cc2ccc(Cl)c(Cl)c2)C(CN2CCCC2)C1 (stereo not given),inactive
2,COc1ccc2c(c1)C13CCCCC1C(C2)N(C)CC3 (stereo not given),inactive
3,C[C@]12Cc3cn4c(nc3C=C1CCC1C2CC[C@@]2(C)[C@H]1CC[C@@]2(O)C#N)nc1ccccc14 (stereo not given in full),inactive
4,CCCn1c(=O)c2[nH]c(C3CCCC3)nc2n(CCCOC(=O)c2ccc(S(=O)(=O)F)cc2)c1=O,inactive
5,CNC(=O)OCC[N+](C)(C)C,inactive
6,C[N+]1(C)CCOC(O)(c2ccc(-c3ccc(C4(O)C[N+](C)(C)CCO4)cc3)cc2)C1 (stereo not given),inactive
7,C[N+]1(C)C2CCC1CC(OC(=O)c1c[nH]c3ccccc13)C2 (stereo not given),inactive
8,NC(N)=Nc1ccc2[nH]c3c(c2c1)C[C@@]1(O)[C@H]2Cc4ccc(O)c5c4[C@@]1(CCN2CC1CC1)[C@H]3O5,inactive
9,Nc1ccc(CCN2CCN(c3cccc(C(F)(F)F)c3)CC2)cc1,inactive
10,Cc1[nH]c2ccc(O)cc2c1CCN,inactive
11,CC(=O)c1c(O)c(C)c(O)c(Cc2c(O)c3c(c(C(=O)/C=C/c4ccccc4)c2O)OC(C)(C)C=C3)c1O,inactive
12,C=CCN1CC[C@]23c4c5ccc(O)c4O[C@H]2/C(=N/NC(=O)c2ccccc2)CC[C@@]3(O)[C@H]1C5,inactive
13,C[C@@H]1O[C@H](C[N+](C)(C)C)CS1,inactive
14,CC(N)Cc1c[nH]c2ccc(OCc3cccs3)cc12 (stereo not given),inactive
15,NC(C(=O)O)c1cc(=O)[nH]o1 (stereo not given),inactive
16,CN(N=O)c1cc(O)ccc1O,inactive

# Target: D(1A) dopamine receptor (Homo sapiens) (UniProt P21728)
# Assay: HTS Assay for Allosteric Agonists of the Human D1 Dopamine Receptor: Primary Screen for Agonists (AID 488981)
# Conditions: Inducible HEK293 T-REx D1 cells, calcium-flux fluorescence, 180 s kinetic; series mostly up to 41.8 µM
# How it was run: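 Calcium flux in an inducible, force-coupled HEK293 Trex D1 line (overnight at 30 C): agonist mode is the 180 s kinetic read after compound; potentiator mode is the following 180 s read after dopamine at EC20.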
# Sequence of D(1A) dopamine receptor (Homo sapiens) (P21728 whole entry, looked up): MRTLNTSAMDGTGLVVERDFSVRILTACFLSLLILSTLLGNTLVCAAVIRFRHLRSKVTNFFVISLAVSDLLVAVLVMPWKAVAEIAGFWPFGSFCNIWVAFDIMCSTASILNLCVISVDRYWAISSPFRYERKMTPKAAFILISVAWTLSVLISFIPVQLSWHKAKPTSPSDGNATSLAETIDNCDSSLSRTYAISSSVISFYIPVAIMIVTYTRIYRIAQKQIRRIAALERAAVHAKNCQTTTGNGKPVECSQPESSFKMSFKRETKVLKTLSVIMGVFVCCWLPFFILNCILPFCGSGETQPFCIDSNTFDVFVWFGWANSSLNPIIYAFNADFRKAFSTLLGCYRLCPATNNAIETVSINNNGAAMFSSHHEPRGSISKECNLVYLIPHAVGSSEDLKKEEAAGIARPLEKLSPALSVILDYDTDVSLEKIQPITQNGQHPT
row,Structure (SMILES),Potency
1,CCCC[N+]1(C)C2CC(OC(=O)[C@H](CO)c3ccccc3)CC1C1OC12 (stereo not given in full),inactive
2,CC(N)Cc1c[nH]c2ccc(O)cc12 (stereo not given),inactive
3,COc1ccc2c(c1)[C@@]13CCCC[C@H]1[C@@H](C2)NCC3,inactive
4,c1ccc2cc(CC3=NCCN3)ccc2c1,inactive
5,OCc1cnc[nH]1,inactive
6,CC(C)NP(=O)(NC(C)C)OP(=O)(NC(C)C)NC(C)C,inactive
7,C=CCN(C1=NCCN1)c1c(Cl)cccc1Cl,inactive
8,C[N+]1(C)CCc2cc3c(cc2[C@H]1[C@@H]1OC(=O)c2c1ccc1c2OCO1)OCO3,inactive
9,COc1ccc2c(c1)/C(=C/c1cnc[nH]1)C(=O)N2,inactive
10,COc1ccc(CNC(=O)/C=C/c2ccc3[nH]cc(CCN(C)C)c3c2)cc1,inactive
11,CO[C@H]1CC=C2CCN3CCC4=C(CC(=O)OC4)[C@]23C1,inactive
12,CCCCCCCCCCCCCC(=O)O[C@@H]1[C@@H](C)[C@@]2(O)[C@@H](C=C(CO)C[C@@]3(O)C(=O)C(C)=C[C@@H]23)C2C(C)(C)[C@@]21OC(C)=O (stereo not given in full),inactive
13,Oc1ccc2c3c1O[C@H]1c4[nH]c5ccccc5c4C[C@@]4(O)C(C2)N(CC2CC2)CCC314 (stereo not given in full),inactive
14,CN1CC[C@@]2(C)c3cc(O)ccc3N(C)C12 (stereo not given in full),inactive
15,C[N+](C)(C)CC#CCOC(=O)Nc1cccc(Cl)c1,inactive
16,Oc1ccc2c3c1O[C@H]1c4oc5ccccc5c4C[C@@]4(O)C(C2)N(CC2CC2)CCC314 (stereo not given in full),inactive
17,CN1CCC(c2c[nH]c3ccc(O)cc23)CC1,inactive

row,Structure (SMILES),Potency
1,COC(=O)N1CCN(C(=O)Cc2ccc(Cl)c(Cl)c2)C(CN2CCCC2)C1 (stereo not given),inactive
2,COc1ccc2c(c1)C13CCCCC1C(C2)N(C)CC3 (stereo not given),inactive
3,C[C@]12Cc3cn4c(nc3C=C1CCC1C2CC[C@@]2(C)[C@H]1CC[C@@]2(O)C#N)nc1ccccc14 (stereo not given in full),inactive
4,CCCn1c(=O)c2[nH]c(C3CCCC3)nc2n(CCCOC(=O)c2ccc(S(=O)(=O)F)cc2)c1=O,inactive
5,Cc1cc([C@@H]2CCCN2C)on1,inactive
6,N=C(N)c1ccc(CS(=O)(=O)F)cc1,inactive
7,C[N+]1(C)CCOC(O)(c2ccc(-c3ccc(C4(O)C[N+](C)(C)CCO4)cc3)cc2)C1 (stereo not given),inactive
8,C[N+]1(C)C2CCC1CC(OC(=O)c1c[nH]c3ccccc13)C2 (stereo not given),inactive
9,NC(N)=Nc1ccc2[nH]c3c(c2c1)C[C@@]1(O)[C@H]2Cc4ccc(O)c5c4[C@@]1(CCN2CC1CC1)[C@H]3O5,inactive
10,Nc1ccc(CCN2CCN(c3cccc(C(F)(F)F)c3)CC2)cc1,inactive
11,Cc1[nH]c2ccc(O)cc2c1CCN,inactive
12,CC(=O)c1c(O)c(C)c(O)c(Cc2c(O)c3c(c(C(=O)/C=C/c4ccccc4)c2O)OC(C)(C)C=C3)c1O,inactive
13,C=CCN1CC[C@]23c4c5ccc(O)c4O[C@H]2/C(=N/NC(=O)c2ccccc2)CC[C@@]3(O)[C@H]1C5,inactive
14,C[C@@H]1O[C@H](C[N+](C)(C)C)CS1,inactive
15,NC(C(=O)O)c1cc(=O)[nH]o1 (stereo not given),inactive
16,CN(N=O)c1cc(O)ccc1O,inactive
